A short description of experiment [1]: P-glycoprotein substrates identified in KB-8-5-11 adenocarcinoma cell line, qHTS therapeutic library screen (AID 1346987). Further: nearly all actives have a fitted effect of over 65% in size. In short, it runs like this: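 Luminescence from CellTiter-Glo, read 5 min after addition, quantified survival of KB-8-5-11 (P-gp-overexpressing) cells exposed to compounds for 72 h. AC50 was derived from concentration-response curves.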
In general terms: Quantitative high-throughput screening tests each substance at several concentrations.

Experiment [2] can be described thus: NS1 protein of Zika virus - qHTS assay to identify small molecule inhibitors in human HEK 293 cells (AID 1347053). Further: nearly all actives have a fitted effect of over 55% in size. In short, it runs like this:
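Read-out is a two-antibody TR-FRET for ZIKV NS1, normalized between uninfected cells and infected cells. Compound added 1 h before MR766 infection at MOI 0.5; human HEK 293 cells incubated 24 h, 37 C.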

Experiment [3] can be described thus: qHTS of pediatric cancer cell lines to identify multiple opportunities for drug repurposing: Primary screen for TC32 cells (AID 1347089). Further: nearly all actives have a fitted effect of over 60% in size. In short, it runs like this:
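Luminescent CellTiter-Glo read-out of metabolically active TC32 cells after 48 h compound exposure. Primary: MIPE 11-point, 0.78 nM–46 µM; NPC 8-point, 0.59 nM–46 µM. Confirmatory: 11-point dilutions.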

Experiment [4] in a line: qHTS of pediatric cancer cell lines to identify multiple opportunities for drug repurposing: Primary screen for DAOY cells (AID 1347090). Further: nearly all actives have a fitted effect of over 55% in size. An outline of the steps:
(§1)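 Viability measured as metabolically active cells via CellTiter-Glo luminescence following 48 hours of compound exposure, 11-point dilutions in confirmatory testing. 500-1,000 cells/well plated 5 hours before dosing; controls were DMSO and 2.3 µM bortezomib.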

A short description of experiment [5]: qHTS of pediatric cancer cell lines to identify multiple opportunities for drug repurposing: Primary screen for A673 cells (AID 1347092). Further: nearly all actives have a fitted effect of over 45% in size. In short, it runs like this:
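A673 cells (500-1,000 cells/well in growth media) were pre-incubated 5 h at 37 degrees C, then exposed to compounds for 48 h. Viability was read as CellTiter-Glo luminescence; concentration-response curves came directly from the primary screen.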

A short description of experiment [6]: qHTS of pediatric cancer cell lines to identify multiple opportunities for drug repurposing: Primary screen for BT-37 cells (AID 1347094). An outline of the steps:
(§2)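 Phenotypic viability qHTS, 48 h compound exposure, CellTiter-Glo luminescence read-out; multi-concentration dosing so that potency and efficacy derive directly from the primary screen's curves.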

A short description of experiment [7]: qHTS of pediatric cancer cell lines to identify multiple opportunities for drug repurposing: Primary screen for NB-EBc1 cells (AID 1347095). In short, it runs like this:
as §2

Experiment [8] is described as follows: qHTS of pediatric cancer cell lines to identify multiple opportunities for drug repurposing: Primary screen for Saos-2 cells (AID 1347097). Further: nearly all actives have a fitted effect of over 40% in size. An outline of the steps:
as §2

Experiment [9] in a line: qHTS of pediatric cancer cell lines to identify multiple opportunities for drug repurposing: Primary screen for SJ-GBM2 cells (AID 1347091). In short, it runs like this: as §1
The nature of experiment [10]: qHTS of pediatric cancer cell lines to identify multiple opportunities for drug repurposing: Primary screen for SK-N-MC cells (AID 1347093). An outline of the steps:
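Metabolically active cells were quantified by ATP-dependent luminescence (CellTiter-Glo, 15 min at room temperature) following 48 h treatment. Cells had been plated at 500-1,000 per well and settled for 5 h beforehand.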

Experiment [11] can be described thus: qHTS of pediatric cancer cell lines to identify multiple opportunities for drug repurposing: Primary screen for U-2 OS cells (AID 1347096). Further: nearly all actives have a fitted effect of over 50% in size. In short, it runs like this: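 Viability after 48 h compound treatment at 37C, 500-1,000 cells/well, read as ATP luminescence with CellTiter-Glo. Primary screens used 11-point (MIPE, 0.78 nM-46 µM) or 8-point (NPC, 0.59 nM-46 µM) final concentrations; follow-up screens used 11-point dilutions.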

A short description of experiment [12]: qHTS of pediatric cancer cell lines to identify multiple opportunities for drug repurposing: Primary screen for NB1643 cells (AID 1347099). Further: nearly all actives have a fitted effect of over 50% in size. In short, it runs like this:
as §2

A short description of experiment [13]: qHTS of pediatric cancer cell lines to identify multiple opportunities for drug repurposing: Primary screen for SK-N-SH cells (AID 1347098). Further: nearly all actives have a fitted effect of over 65% in size. In short, it runs like this:
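Cells (500-1,000/well) rested 5 h, then received compounds for 48 h; metabolically active cells were measured by CellTiter-Glo luminescence. Final concentrations spanned up to 46 µM (MIPE, 11-point) or 0.59 nM-46 µM (NPC, 8-point) in primary screens, 11-point in follow-ups.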

The structures appear in SMILES notation. Inconclusive results are not listed. The source made the active and inactive calls. The call rests on the fitted dose curve; in most records, active means well fitted curve in the direction sought with a large enough effect; inconclusive means small, poorly fitted or top-dose-only effect, or another doubt; inactive means no such curve, though single readings can be large; an effect the other way counts as inactive or inconclusive.
Potency means the concentration at half of the fitted maximal effect.

`CC(C)(Cc1ccc2ccccc2c1)NC[C@@H](O)COc1cccc(Cl)c1C#N`: the Potency result in experiment [1], in experiment [2], in experiment [3], in experiment [4] and in experiment [8] was “inactive” each time. The Potency in experiment [5] was 14.8 µM (active); in experiment [6] it was 19.3 µM (active); in experiment [7] it was 2.35 µM (active).
For `CC(C)C(C)C=CC(C)C1CCC2C3=CC=C4CC(O)CCC4(C)C3CCC21C` (stereo not drawn), the Potency entry in experiment [1], in experiment [2], in [3], in experiment [4], in experiment [9] and in [5] was “inactive” each time. For the same compound, the Potency entry in experiment [10], in experiment [6], in experiment [7] and in experiment [8] was “inactive” each time.
For `O=C1c2ccccc2-[n+]2ccc3c([nH]c4ccccc43)c21`, the Potency in experiment [1] is 3.32 µM (active); in experiment [2] it was 1.05 µM (active); in experiment [3], 4.66 µM (active); in experiment [4], 2.96 µM (active); in [9], 833 nM (active); in experiment [5], 1.18 µM (active). For the same compound, the Potency in [10] was 1.32 µM (active); in [6], 2.43 µM (active); in experiment [7], 0.833 µM (active); in [11], 9.35 µM (active); in experiment [8] it was 2.35 µM (active); in [12] it was 5.26 µM (active).
Consider `O=C1NC(=O)C(=Cc2ccc3c(c2)OC(F)(F)O3)S1`, for which the Potency entry in experiment [1], in [2] and in experiment [3] was “inactive” throughout. Also, the figures for the Potency in [4], in experiment [10] and in experiment [13] were 23.5 µM (active), 3.32 µM (active) and 12.1 µM (active), respectively.
`CCc1ccc(OCc2ccccc2C(=O)Nc2ccc3nc(C)cc(N)c3c2)cc1`: the Potency is 7.43 µM (active) in [1]; 2.96 µM (active) in experiment [2]; 20.8 µM (active) in experiment [3]; 11.8 µM (active) in experiment [4]; 2.96 µM (active) in experiment [5]; 5.9 µM (active) in [10]. For the same compound, the Potency in experiment [6] was 8.63 µM (active); in experiment [11], 7.43 µM (active); in experiment [8], 14.8 µM (active); in experiment [13], 12.1 µM (active); in [12] it was 8.33 µM (active).
Regarding `Cc1[nH]c(C=C2C(=O)Nc3ccc(S(=O)(=O)Cc4c(Cl)cccc4Cl)cc32)c(C)c1C(=O)N1CCC[C@H]1CN1CCCC1`, the Potency result in experiment [1], in experiment [2], in experiment [3], in experiment [4] and in experiment [7] was “inactive” throughout. Besides, the Potency is 33.2 nM (active) in experiment [9]; 23.5 µM (active) in [5]; 18.7 µM (active) in experiment [10]; 27.3 µM (active) in [6]; 18.7 µM (active) in [8].
Regarding `O=C(Nc1ccccc1-c1cn2c(CN3CCNCC3)csc2n1)c1cnc2ccccc2n1`, the Potency in [1] was 26.4 µM (active); in [4] it was 23.5 µM (active); in experiment [5], 18.7 µM (active); in experiment [6], 27.3 µM (active); in experiment [12], 13.2 µM (active). For the same compound, the Potency result in experiment [2], in experiment [3] and in experiment [7] was “inactive” throughout.
On to `CC1(C)CCC[C@@]2(C)[C@@H]1CC[C@@]1(C)OC(=O)C[C@H]21`, for which the Potency result in experiment [1], in experiment [2], in experiment [3], in experiment [4], in experiment [5] and in experiment [6] was “inactive” throughout. In addition, the Potency result in experiment [7], in [11], in [13] and in experiment [12] was “inactive” throughout. In experiment [10], the Potency is 8.33 µM (active).
`Cn1c(N2CCCCS2(=O)=O)nc(C(=O)NCc2ccc(F)cc2)c(O)c1=O`: the Potency result in experiment [1], in experiment [2], in [3], in [4], in experiment [9] and in experiment [5] was “inactive” each time. Further, the Potency result in experiment [10], in experiment [6], in [7], in experiment [11], in experiment [13] and in experiment [12] was “inactive” throughout.
`CCC(=O)O[C@]1(C(=O)CO)CC[C@H]2[C@@H]3CCC4=CC(=O)CC[C@]4(C)[C@@H]3CC[C@@]21C`: the Potency entry in [1], in [2], in [3], in experiment [4], in experiment [9] and in experiment [10] was “inactive” each time. For the same compound, the Potency result in experiment [6], in experiment [7], in experiment [8], in [13] and in experiment [12] was “inactive” throughout.
Take `COc1ccc2c(Oc3ccc(NC(=O)c4c(C)n(CC(C)(C)O)n(-c5ccccc5)c4=O)nc3)ccnc2c1`: the Potency entry in [1], in experiment [2], in [3] and in experiment [5] was “inactive” in each case. Also, the Potency is 469 nM (active) in [9] and 29.6 µM (active) in experiment [10].
As for `C[C@]12CC[C@@H]3c4ccc(O)cc4C[C@@H](CCCCCCCCCS(=O)CCCC(F)(F)C(F)(F)F)[C@H]3[C@H]1CC[C@H]2O` (stereo partly drawn), the Potency entry in [1], in experiment [2], in experiment [3], in experiment [4], in [5] and in experiment [7] was “inactive” in each case. The Potency entry in experiment [13] and in [12] was “inactive” throughout.
Take `C[C@]12CC[C@@H]3c4ccc(O)cc4CC[C@H]3[C@H]1C[C@@H](O)[C@H]2O`: the Potency entry in experiment [1], in [2], in [3], in experiment [4], in experiment [9] and in experiment [6] was “inactive” throughout. Besides, the Potency result in experiment [11] and in [8] was “inactive” each time.
For the compound `N[C@@]1(C(=O)O)CS(=O)(=O)[C@H]2[C@H](C(=O)O)[C@H]21`, the Potency entry in experiment [1], in experiment [2], in experiment [3], in [4], in experiment [9] and in experiment [7] was “inactive” throughout. Moreover, the Potency entry in [11] and in experiment [8] was “inactive” throughout. Further, the Potency in experiment [5] was 1.87 µM (active); in experiment [10], 18.7 µM (active).
Take `Cc1ccccc1C(C(=O)NC1CCCCC1)N(C(=O)Cn1ccnc1C)c1cccc(F)c1` (stereo not drawn): the Potency entry in experiment [1], in experiment [2], in experiment [3], in experiment [4], in experiment [9] and in experiment [6] was “inactive” each time. Moreover, the Potency result in experiment [11] and in [12] was “inactive” throughout. Besides, the Potency in experiment [10] was 23.5 µM (active).
For `O=C(O)C=Cc1ccc(O)c(O)c1`, the Potency entry in [1], in [2], in experiment [3] and in experiment [9] was “inactive” in each case. In addition, the Potency in experiment [4] was 7.43 µM (active); in [10], 2.64 µM (active); in experiment [8] it was 23.5 µM (active); in experiment [12], 20.9 µM (active).
Consider `COc1ccc2cccc(CCNC(C)=O)c2c1`, for which the Potency result in [1], in experiment [2], in experiment [3], in experiment [4], in [9] and in [5] was “inactive” in each case. Further, the Potency result in experiment [10], in [6], in experiment [7], in experiment [8] and in [13] was “inactive” in each case.
For `C[N+]1(C)[C@@H]2CC(OC(=O)[C@H](CO)c3ccccc3)C[C@H]1[C@H]1O[C@@H]12` (stereo partly drawn), the Potency result in [1], in experiment [2], in experiment [3], in experiment [9], in experiment [5] and in experiment [10] was “inactive” each time. In addition, the Potency entry in experiment [6], in experiment [7], in experiment [11] and in [8] was “inactive” throughout.
For `CC(C)(C)OC(=O)N[C@H]1CCCCCC=C[C@@H]2C[C@@]2(C(=O)NS(=O)(=O)C2CC2)NC(=O)[C@@H]2C[C@@H](OC(=O)N3Cc4cccc(F)c4C3)CN2C1=O`, the Potency entry in experiment [1], in [2], in [3], in [4], in experiment [9] and in experiment [5] was “inactive” each time. The Potency result in experiment [6], in experiment [7], in experiment [11], in experiment [13] and in [12] was “inactive” each time. In experiment [10], the Potency is 29.6 µM (active).
For `CN[C@@H](C)C(=O)N[C@H]1CN(C(=O)CC(C)C)CC[C@H]2CC[C@@H](C(=O)NC(c3ccccc3)c3ccccc3)N2C1=O`, the Potency result in [1], in experiment [2], in [3], in [11] and in [12] was “inactive” in each case. Besides, the Potency is 2.35 µM (active) in experiment [4]; 935 nM (active) in experiment [9]; 0.0074 µM (active) in [5]; 0.372 µM (active) in experiment [10]; 0.153 µM (active) in experiment [6]; 2.96 µM (active) in [7]. In addition, in experiment [8], the Potency was 0.296 µM (active).

(Values after PubChem BioAssay (NCATS).)
